# Source: PubChem
# IDE exosite inh – exo-site inhibitors of human insulin-degrading enzyme | P14735 | purified IDE, FL-6b probe fluorescence polarization; stronger effect = lower value | z-score at 20 µM | 17,000 compounds, 6.3% hits | AID 1259349;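 active = z-score of -3 or lower, meaning strong loss of probe binding signal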;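 note: His-tagged human IDE residues 42-1019 made in E. coli with 30 nM FL-6b probe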
# Target sequence (P14735 42-1019 limits assumed): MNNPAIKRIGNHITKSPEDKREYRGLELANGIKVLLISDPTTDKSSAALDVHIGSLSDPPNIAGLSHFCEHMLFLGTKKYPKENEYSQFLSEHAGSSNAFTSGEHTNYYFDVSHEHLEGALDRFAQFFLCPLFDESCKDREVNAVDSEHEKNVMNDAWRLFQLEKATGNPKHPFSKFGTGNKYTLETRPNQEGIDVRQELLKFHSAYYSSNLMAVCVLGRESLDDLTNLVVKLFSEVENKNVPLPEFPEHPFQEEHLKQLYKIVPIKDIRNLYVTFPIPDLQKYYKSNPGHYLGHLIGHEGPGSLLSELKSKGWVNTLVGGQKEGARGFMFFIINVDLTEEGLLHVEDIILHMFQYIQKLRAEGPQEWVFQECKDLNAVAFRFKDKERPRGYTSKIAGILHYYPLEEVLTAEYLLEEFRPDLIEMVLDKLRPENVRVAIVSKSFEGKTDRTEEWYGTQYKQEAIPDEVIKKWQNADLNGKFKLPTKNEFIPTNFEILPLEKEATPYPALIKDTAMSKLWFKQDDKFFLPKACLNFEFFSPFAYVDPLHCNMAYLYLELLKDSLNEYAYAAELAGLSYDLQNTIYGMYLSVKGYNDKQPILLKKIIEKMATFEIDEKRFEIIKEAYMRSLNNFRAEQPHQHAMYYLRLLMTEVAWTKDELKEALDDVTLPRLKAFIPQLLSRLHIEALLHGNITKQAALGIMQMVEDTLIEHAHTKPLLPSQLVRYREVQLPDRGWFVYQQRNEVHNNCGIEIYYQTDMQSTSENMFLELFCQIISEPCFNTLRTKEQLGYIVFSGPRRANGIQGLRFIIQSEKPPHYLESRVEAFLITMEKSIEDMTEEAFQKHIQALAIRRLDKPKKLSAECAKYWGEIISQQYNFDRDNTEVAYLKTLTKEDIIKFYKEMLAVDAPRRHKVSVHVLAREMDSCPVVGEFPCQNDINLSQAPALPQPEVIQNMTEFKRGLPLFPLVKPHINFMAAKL
# Numbers without * were called inactive; ! = a repeat was not active. Shown is part of a subset that was picked to be rich in hits.
SMILES,IDE exosite inh
Cc1cccc(-c2ccc([C@@H]3[C@@H](CO)N4CCCCN(Cc5cncnc5)C[C@@H]34)cc2)c1,-6.7*
OC[C@@H]1[C@H](c2ccc(C#Cc3ccccc3F)cc2)[C@@H]2CN(Cc3cncnc3)CCCCN12,-3.5*
CCN1CC(=O)N2[C@H](C1)[C@H](c1ccc(-c3ccccc3F)cc1)[C@@H]2CO,-0.57
COc1ccc(-c2ccc([C@H]3[C@@H](CO)N4C(=O)CN(C(=O)c5cccnc5)C[C@@H]34)cc2)cc1,2.7
CCCNC(=O)N1C[C@@H]2N[C@H](C1)C2c1ccc(-c2ccc(F)cc2)cc1 (stereo not given in full),2.2
COc1ccc(-c2ccc([C@@H]3[C@@H](C#N)N(C(=O)C4CCC4)[C@H]3CO)cc2)cc1,5.7
COc1cccc(-c2ccc([C@@H]3[C@@H](CO)N4CCCCN(S(=O)(=O)c5cn(C)cn5)C[C@@H]34)cc2)c1,-14*
CC(C)(O)C#Cc1ccc([C@H]2[C@H]3CN(C(=O)c4cccnc4)CCCCN3[C@H]2CO)cc1,0.85
OC[C@H]1[C@@H](c2ccc(-c3ccccc3F)cc2)[C@H]2CN(Cc3cccnc3)CCCCN21,2.5
O=C1CN(S(=O)(=O)c2ccccc2)C[C@@H]2[C@@H](c3ccc(C#CCc4ccccc4)cc3)[C@@H](CO)N12,2.9
CCN1CC(=O)N2[C@@H](CO)[C@H](c3ccc(Br)cc3)[C@@H]2C1,-0.18
O=C(C[C@H]1CC[C@H](NC(=O)C2CCOCC2)[C@@H](CO)O1)NCC1CCCCC1,2.4
COc1ccccc1S(=O)(=O)N1[C@@H]2CNC[C@H]1C2c1ccc(/C=C/c2ccccc2)cc1 (stereo not given in full),-5.2*!
COc1cccc(-c2ccc([C@@H]3[C@H](CO)N4CCCCN(C(=O)NC(C)C)C[C@@H]34)cc2)c1,-6.5*
O=C(Cc1ccccn1)N[C@@H]1CC[C@H](CCNS(=O)(=O)c2cccc(F)c2)O[C@H]1CO,0.46
CS(=O)(=O)N1CC(=O)N2[C@H](CO)[C@@H](c3ccc(C#CC4CCCC4)cc3)[C@H]2C1,1.7
OC[C@H]1[C@H](c2ccc(C#Cc3ccccc3F)cc2)[C@@H]2CN(CC3CCOCC3)CCCCN12,0.24
O=C(NC[C@H]1N[C@@H](CO)[C@H]1c1ccc(-c2ccccc2)cc1)c1ccccc1F,1.1
Cc1ccccc1-c1ccc([C@@H]2[C@H](CO)N3CCCCN(S(=O)(=O)Cc4ccccc4)C[C@@H]23)cc1,-4.7*
Cc1ccccc1-c1ccc(C2[C@H]3CNC[C@@H]2N3C(=O)Nc2ccc(F)cc2)cc1 (stereo not given in full),-0.67
O=C(C1CCOCC1)N1CC(=O)N2[C@H](C1)[C@H](c1ccc(-c3ccccc3F)cc1)[C@@H]2CO,0.93
Cc1ccccc1S(=O)(=O)N1[C@H](CO)[C@@H](c2ccc(-c3ccc(F)cc3)cc2)[C@@H]1C#N,3.9
COc1ccc(NC(=O)N2CCCCN3[C@H](CO)[C@H](c4ccc(-c5ccccc5F)cc4)[C@H]3C2)cc1,0.79
OC[C@H]1[C@H](c2ccc(C#Cc3ccccc3F)cc2)[C@@H]2CN(Cc3cncnc3)CCCCN12,-2.3
COc1ccc(C#Cc2ccc([C@H]3[C@@H](CO)N4CCCCN(S(=O)(=O)c5ccccc5)C[C@H]34)cc2)cc1,-1.2
SMILES,IDE exosite inh
COc1ccc2c3c([nH]c2c1)[C@H](CO)N(Cc1ccccn1)CC31CN(Cc2cccc(F)c2)C1,-1.6
Cc1ccccc1-c1ccc([C@H]2[C@H]3CN(S(=O)(=O)c4cn(C)cn4)CCCCN3[C@H]2CO)cc1,-3.6*
O=C(Nc1ccc(F)cc1)N1CC(=O)N2[C@H](CO)[C@@H](c3ccc(-c4ccccc4)cc3)[C@H]2C1,1.6
Cc1ccccc1-c1ccc([C@@H]2[C@@H](CO)N3C(=O)CN(S(C)(=O)=O)C[C@@H]23)cc1,-13*
COc1cccc(-c2ccc([C@@H]3[C@@H](CO)N4C(=O)CN(C(=O)C5CCC5)C[C@H]34)cc2)c1,-4.3*
CC(C)NC(=O)N[C@H]1CC[C@H](CC(=O)NCCCN(C)C)O[C@@H]1CO,1.7
O=C(NC1CCCC1)N1CC(=O)N2[C@H](C1)[C@@H](c1ccc(-c3cccnc3)cc1)[C@@H]2CO,-5.8*
O=C(c1ccc(F)cc1)N1CC(=O)N2[C@@H](CO)[C@H](c3ccc(C#CC4CC4)cc3)[C@@H]2C1,-0.68
O=C(Nc1ccccc1F)N1CCCCN2[C@@H](CO)[C@@H](c3ccc(C#Cc4ccccc4)cc3)[C@@H]2C1,-0.93
OC[C@H]1[C@H](c2ccc(-c3ccccc3)cc2)[C@H]2CN(CCC(F)(F)F)CCCCN21,0.51
O=C(Cc1ccccn1)N1CC(=O)N2[C@H](CO)[C@@H](c3ccc(-c4ccc(F)cc4)cc3)[C@@H]2C1,2.1
O=C(C1CCOCC1)N1CC(=O)N2[C@H](CO)[C@H](c3ccc(-c4ccccc4F)cc3)[C@@H]2C1,-1.7
O=C(Nc1ccccc1F)N1CC(=O)N2[C@H](C1)[C@@H](c1ccc(C#Cc3ccccc3)cc1)[C@@H]2CO,-2.8
N#C[C@H]1[C@@H](c2ccccc2C2=CCCCC2)[C@H](CO)N1C(=O)c1cccc(F)c1,1.2
COCC#Cc1ccc([C@@H]2[C@H]3CN(C(=O)NC4CCCC4)CCCCN3[C@H]2CO)cc1,1.3
O=C(C1CCCCC1)N1CC(=O)N2[C@H](C1)[C@@H](c1ccc(C#Cc3cccc(F)c3)cc1)[C@@H]2CO,-0.09
O=C(c1ccccc1F)N1CC(=O)N2[C@@H](CO)[C@H](c3ccc(-c4cccnc4)cc3)[C@@H]2C1,-1.5
COc1ccccc1NC(=O)N1CCCCN2[C@H](C1)[C@H](c1ccc(-c3cccc(C)c3)cc1)[C@@H]2CO,2.2
COc1ccccc1S(=O)(=O)N1[C@@H]2CNC[C@H]1C2c1ccc(-c2ccncc2)cc1 (stereo not given in full),0.19
CCC(=O)N1[C@@H](CO)[C@@H](c2ccc(-c3cccc(F)c3)cc2)[C@@H]1CNC(C)=O,4.6
O=C(C1CCOCC1)N1C[C@@H]2N[C@H](C1)C2c1ccc(/C=C/c2ccccc2)cc1 (stereo not given in full),-7.6*!
COC(=O)c1ccc(CN2CC(=O)N3[C@H](C2)[C@@H](c2ccc(Br)cc2)[C@@H]3CO)cc1,1.4
Cc1cccc(S(=O)(=O)N2C[C@@H]3N[C@H](C2)C3c2ccc(-c3cncnc3)cc2)c1 (stereo not given in full),0.092
CN(C)C(=O)c1ccc(-c2ccc([C@H]3[C@H](CO)N4CCCCN(C(=O)C5CC5)C[C@@H]34)cc2)cc1,-5*
O=C(CC1CC1)N1CC(=O)N2[C@@H](CO)[C@H](c3ccc(C#Cc4ccc(F)cc4)cc3)[C@@H]2C1,-0.63
SMILES,IDE exosite inh
CCN(C[C@H]1[C@H](c2ccccc2)[C@H](CO)N1C(=O)COC)S(C)(=O)=O,-2.4
C[C@H](CO)N1C[C@H](C)[C@@H](CN(C)S(=O)(=O)c2ccccc2F)Oc2ncc(/C=C/c3ccccc3)cc2C1=O,0.42
COc1ccc(C#Cc2ccc([C@H]3[C@@H](CO)N4CCCCN(C(=O)c5ccncc5)C[C@@H]34)cc2)cc1,-6.6*
O=C(c1cccnc1)N1CCCCN2[C@H](CO)[C@@H](c3ccc(C#Cc4ccccn4)cc3)[C@@H]2C1,-2.6
CCCNC(=O)N1CC2(C1)[C@@H](c1ccccc1)[C@@H](CO)N2CC1CCOCC1,-0.21
O=C(c1cccnc1)N1CCCCN2[C@H](CO)[C@@H](c3ccc(C#Cc4ccccn4)cc3)[C@H]2C1,-4.7*
